“And” between values parts separate entries of the source, which are not always exact repeats. Identical values can stand only once. The source made the active and inactive calls. Rule for the calls: active = hit-call score of the fitted dose curve at least 0.9, where 1 is the maximum; inactive = score below 0.9.
Read-out: Matrix Metallopeptidase 1 (MMP1), MMP1 (gene 4312)
Experiment: BSK_BF4T_MMP1: BioMAP Diversity Plus: BF4T Assay for Matrix Metallopeptidase 1 (MMP1) Biomarker Activity (AID 2284270)
Settings: primary human bronchial epithelial cells with fibroblasts
Description: BSK_BF4T is a cell-based, multiplexed-readout assay that uses bronchial epithelial cells and dermal fibroblasts, a human vascular primary cell, with measurements taken at 24 hours after chemical dosing in a microplate: 96-well plate.BSK_BF4T_MMP1 is an assay component measured in the BSK_BF4T assay. It measures MMP-1 antibody related to regulation of gene expression using ELISA technology.Data from the assay component BSK_BF4T_MMP1 was analyzed at the endpoint, BSK_BF4T_MMP1, in the positive analysis fitting direction relative to DMSO as the negative control and baseline of activity. Using a type of binding reporter, gain or loss-of-signal activity can be used to understand protein changes. To generalize the intended target to other relatable targets, this assay endpoint is annotated to the 'protease' intended target family, where the subfamily is 'matrix metalloproteinase'.
The levels of cell surface (or secreted, indicated by the prefix "s") biomarker endpoints were measured by ELISA. Overt cytotoxicity to cells in confluent adherent cultures (all systems other than the BT system) was assessed by measuring total protein levels using sulforhodamine B (SRB) staining in parallel cultures at the time of biomarker measurements, indicated as SRB endpoints. For proliferation assays for adherent cell types, individual cell types are cultured at sub-confluence and relative cell numbers quantified by SRB staining at time points optimized for each system (48 h: 3C and CASM3C systems; 72 h: BT and HDF3CGF systems; 96 h: SAg system). SRB was performed by staining cells with 0.1% SRB after fixation with 10% TCA and reading wells at 560 nm.Viability and proliferation of PBMC (T cells) was quantified by Alamar Blue reduction for the SAg and BT systems. For PBMC viability (referred to as PBMC Cytotoxicity within the assay endpoint names), cells were plated (75,000/well in a 96-well plate) and then chemical samples added for 1 h before addition of activators, SEB and TSST-1 (20 ng/mL final concentration each). Cells were incubated for 90 h. Then, Alamar Blue (20 uL/well) (Invitrogen, Cat DAL1100) was added for 6 h, and the plates were read with a fluorescence microplate reader at 546/580 nm (excitation/emission). For PBMC proliferation, cells were plated and activated as above but incubated for only 16 h prior to addition of Alamar Blue. Plates were read after 6 h.

Row | SMILES | outcome | AC50
1 | C=CC(=O)OCCC(F)(F)C(F)(F)C(F)(F)C(F)(F)C(F)(F)C(F)(F)C(F)(F)C(F)(F)F | inactive | 
2 | O=C(O)CCC(F)(F)C(F)(F)C(F)(F)C(F)(F)C(F)(F)F | inactive | 
3 | CN(Cc1cnc2nc(N)nc(N)c2n1)c1ccc(C(=O)N[C@@H](CCC(=O)O)C(=O)O)cc1 | inactive | 
4 | O=P(O)(O)CCC(F)(F)C(F)(F)C(F)(F)C(F)(F)C(F)(F)C(F)(F)C(F)(F)C(F)(F)F | inactive | 
5 | O=C(O)CCC(F)(F)C(F)(F)C(F)(F)C(F)(F)C(F)(F)C(F)(F)F | inactive | 
6 | O=S(=O)(O)C(F)(F)C(F)(F)C(F)(F)C(F)(F)C(F)(F)C(F)(F)C(F)(F)C(F)(F)C(F)(F)C(F)(F)F | inactive | 
7 | OCC(F)(F)C(F)(F)C(F)(F)C(F)(F)C(F)(F)C(F)(F)C(F)(F)C(F)(F)C(F)(F)C(F)(F)C(F)(F)F | inactive | 
8 | O=C(CC(=O)C(F)(F)C(F)(F)C(F)(F)F)c1cccs1 |  | 19.3 µM (active) and 17 µM (active)
9 | O=P(O)(O)CCC(F)(F)C(F)(F)C(F)(F)C(F)(F)C(F)(F)C(F)(F)F | inactive | 
10 | CN(CCO)S(=O)(=O)C(F)(F)C(F)(F)C(F)(F)C(F)(F)C(F)(F)C(F)(F)C(F)(F)C(F)(F)F | inactive | 
11 | O=C(O)C(F)(F)OC(F)(F)C(F)(F)OC(F)(F)C(F)(F)OC(F)(F)C(F)(F)C(F)(F)C(F)(F)F | inactive | 

— PubChem BioAssay (EPA / NIEHS)
